Only some compounds are listed: those with a hit (about 1.4% of all), similar ones and a draw of the others.
LYPLA1 inh: LYPLA1 (human) inhibition in PME1 counter-screen | O75608 | recombinant LYPLA1, FP-Rh probe fluorescence polarization | inhibition, % at 5.9 µM | hit rate 0.16% among 320,000 | AID 2174;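 active = inhibition above the mean of all tested compounds plus 3 SD, set per campaign, cut at about 14% in these data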;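 note: inhibitors block serine hydrolase probe labeling of LYPLA1 so polarization falls; 0% = enzyme with DMSO and 100% = wells lacking LYPLA1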
Target sequence (O75608 whole entry, looked up): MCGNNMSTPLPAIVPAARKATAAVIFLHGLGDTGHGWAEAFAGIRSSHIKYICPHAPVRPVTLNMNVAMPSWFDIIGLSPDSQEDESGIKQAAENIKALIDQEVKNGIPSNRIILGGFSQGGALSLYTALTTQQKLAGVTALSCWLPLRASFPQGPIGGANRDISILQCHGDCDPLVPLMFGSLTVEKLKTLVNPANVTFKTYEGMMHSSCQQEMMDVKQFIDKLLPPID
ZTA DNA inh: counter-screen for EBNA-1 inhibitors: inhibitors of Epstein-Barr virus ZTA; hit rate 0.15% among 320,000; AID 2234; P03206; inhibition, % at 11 µM; ZTA-DNA binding, fluorescence polarization; in the data active = inhibition above about 33%
EBNA-1 inh: blocks EBNA-1 binding to DNA; inhibition, % at 14.8 µM; AID 1950; hit rate 0.34% among 300,000; EBNA-1 DNA binding, fluorescence polarization; in the data active = inhibition above about 28%
LANA-H2A inh: blocks KSHV LANA binding to histone H2A/H2B; AID 2629; hit rate 0.6% among 320,000; Q9QR71; inhibition, % (no concentration beside the values); cell-free LANA-H2A/H2B peptide, fluorescence polarization; in the data active = inhibition mostly above about 10%, no sharp cut-off; inactive = mostly below about 6.7%
LYPLA2 counter: blocks human lysophospholipase 2, a PME1 counter-screen; O95372; recombinant LYPLA2, FP-Rh probe fluorescence polarization; inhibition, % at 5.9 µM; hit rate 0.38% among 320,000;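 active = inhibition above the screen-wide mean plus 3 SD, limit set per campaign, cut at about 26% in these data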;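 note: 0% = LYPLA2 with DMSO and 100% = wells lacking LYPLA2 enzyme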
Target sequence (O95372 whole entry, looked up): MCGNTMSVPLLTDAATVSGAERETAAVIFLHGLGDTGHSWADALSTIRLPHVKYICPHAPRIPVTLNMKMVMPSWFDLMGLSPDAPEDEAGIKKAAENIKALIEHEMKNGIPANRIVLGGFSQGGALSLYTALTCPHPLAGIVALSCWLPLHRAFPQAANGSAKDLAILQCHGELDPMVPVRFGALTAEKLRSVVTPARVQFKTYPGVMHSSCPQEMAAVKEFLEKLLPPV
LYPLA1 conf: counter-screen for PME1 inhibitors: confirmation of human LYPLA1 inhibitors. shares compounds with LYPLA1 inh. recombinant LYPLA1, FP-Rh probe fluorescence polarization. inhibition, % at 5.9 µM. hit rate 69% among 480. AID 2233;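 active = mean inhibition across replicates above the hit cutoff set in the primary screen, cut at about 15% in these data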;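 note: loss of FP-Rh probe labeling of LYPLA1 seen as lower polarization; 0% = LYPLA1 with DMSO and 100% = wells lacking LYPLA1 enzyme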
The depositor's hits bear a star.

For CC1CN(C(=O)CCC(=O)NCc2ccccc2Cl)c2ccccc2S1 (stereo unspecified) the results were LYPLA1 inh 1, ZTA DNA inh 1, EBNA-1 inh 5, LANA-H2A inh 2 and LYPLA2 counter 2.
`Cc1cnc(C(=O)OC(C(=O)Nc2cc(C(F)(F)F)ccc2Cl)c2ccccc2)cn1` (stereo unspecified) gave LYPLA1 inh 32*, ZTA DNA inh 1, EBNA-1 inh -17, LANA-H2A inh -6, LYPLA2 counter -9 and LYPLA1 conf 0.
`Cc1onc(-c2ccccc2Cl)c1C(=O)NCc1ccc2c(c1)cc(C)n2C` gave LYPLA1 inh 16*, ZTA DNA inh 16, EBNA-1 inh 11, LANA-H2A inh 3, LYPLA2 counter 22 and LYPLA1 conf 13.
For COc1ccc(S(=O)(=O)NCC(=O)NCCc2ccc(OC)c(OC)c2)cc1 the results were LYPLA1 inh 7, ZTA DNA inh -17, EBNA-1 inh -3, LANA-H2A inh 9 and LYPLA2 counter 4.
Screening C=CCSc1nnc(CCCCCN2C(=O)c3cccc4cccc(c34)C2=O)o1 returned LYPLA1 inh 27*, ZTA DNA inh -14, EBNA-1 inh 3, LANA-H2A inh -2, LYPLA2 counter 10 and LYPLA1 conf 39*.
For CCc1nnc(NS(=O)(=O)c2ccc(NC(=O)c3ccc(Cl)cc3)cc2)s1 the results were LYPLA1 inh -2, ZTA DNA inh 16, EBNA-1 inh -1, LANA-H2A inh 0 and LYPLA2 counter 9.
Screening COCCn1cnc2c1c(=O)n(CC(=O)NC(=O)NC(C)(C)C)c(=O)n2Cc1ccccc1 returned LANA-H2A inh 1.
Screening S=c1[nH]nc(-c2cc3c(s2)-c2ccccc2CC3)o1 returned LYPLA1 inh 17*, ZTA DNA inh 8, EBNA-1 inh -5, LANA-H2A inh 0, LYPLA2 counter 0 and LYPLA1 conf 21*.
For COc1ccc(N2CCN(S(C)(=O)=O)CC2)cc1 the results were LYPLA1 inh 1, ZTA DNA inh -6, EBNA-1 inh 3, LANA-H2A inh 2 and LYPLA2 counter 1.
Screening COCCn1c(SCC(=O)c2c[nH]c3ccccc23)nnc1-c1ccncc1 returned LYPLA1 inh -1, ZTA DNA inh 14, EBNA-1 inh 15 and LYPLA2 counter 4.
COc1ccccc1-c1csc(-n2ncc(C#N)c2N)n1 was read as LYPLA1 inh 22*, ZTA DNA inh 21, EBNA-1 inh 3, LANA-H2A inh 5, LYPLA2 counter 24 and LYPLA1 conf 40*.
`CNc1oc(-c2cccc3ccccc23)nc1C#N` gave LYPLA1 inh 17*, ZTA DNA inh -18, EBNA-1 inh -3, LANA-H2A inh -3, LYPLA2 counter 7 and LYPLA1 conf 5.
`CCn1c(CSc2nc3ccccc3[nH]2)nc2cc(C(=O)O)ccc21` gave LYPLA1 inh 20*, ZTA DNA inh 29, EBNA-1 inh 19, LANA-H2A inh 3, LYPLA2 counter 24 and LYPLA1 conf 14.
For COc1ccc(CCNC(=O)C2CC(O)CN2S(=O)(=O)c2ccc(Cl)cc2)cc1OC (stereo unspecified) the results were LANA-H2A inh 0.
C=CCC[C@H](Cc1ccc(F)cc1)C(=O)OC[C@H](C)NC(=O)[C@@H](CC=C)CC(=O)N[C@H](CO)Cc1ccccc1 was read as LANA-H2A inh -3.
`CCOc1ccc(C2OC34CCCCC3C(C#N)(C#N)C2(C#N)C(=N)O4)cc1OC` (stereo unspecified) gave LYPLA1 inh 21*, ZTA DNA inh -17, EBNA-1 inh -10, LANA-H2A inh -5, LYPLA2 counter 25 and LYPLA1 conf 8.
Screening O=C1Nc2ccc([N+](=O)[O-])cc2OC1CCN1CCN(Cc2ccccc2)CC1 (stereo unspecified) returned LYPLA1 inh -1, ZTA DNA inh -2, EBNA-1 inh -1, LANA-H2A inh 2 and LYPLA2 counter 15.
`COc1ccc(CCNC(=O)Cc2cccc(C(F)(F)F)c2)cc1OC` gave LYPLA1 inh -10, ZTA DNA inh -10, EBNA-1 inh -14, LANA-H2A inh 5 and LYPLA2 counter -3.
`CC1CCCCN1C(C(=O)O)c1ccccc1` (stereo unspecified) gave LYPLA1 inh -4, ZTA DNA inh -11, EBNA-1 inh 2, LANA-H2A inh 3 and LYPLA2 counter -4.
Screening O=C(COc1cc(Cl)c(Cl)cc1Cl)Nc1ccc([N+](=O)[O-])cc1Cl returned LYPLA1 inh 1, ZTA DNA inh 5, EBNA-1 inh 6, LANA-H2A inh -5 and LYPLA2 counter 0.
O=C(CCNC(=O)c1ccccc1Cl)Nc1cc(C(F)(F)F)ccc1Cl was read as LYPLA1 inh 3, ZTA DNA inh -2, EBNA-1 inh 7, LANA-H2A inh 5 and LYPLA2 counter 3.
Screening O=c1[nH]n2c(=O)c3c([nH]c2c1N=Nc1cccc(C(F)(F)F)c1)CCCC3 returned LYPLA1 inh 16*, ZTA DNA inh 22, EBNA-1 inh 27, LANA-H2A inh -1, LYPLA2 counter 1 and LYPLA1 conf 15*.
O=C1CC(N2CCC(c3nc4ccccc4o3)CC2)C(=O)N1c1ccc(F)cc1 (stereo unspecified) was read as LYPLA1 inh 0, ZTA DNA inh 2, EBNA-1 inh -4, LANA-H2A inh 0 and LYPLA2 counter 7.
Cc1nc(CSc2ccc(Cl)cc2)cc(N2CCOCC2)n1 was read as LYPLA1 inh 2, ZTA DNA inh 0, EBNA-1 inh 10, LANA-H2A inh 5 and LYPLA2 counter 1.
`CCOC(=O)C1CCCCN1S(=O)(=O)c1ccc2c(c1)CC(C)N2C(=O)C1CCC1` (stereo unspecified) gave LYPLA1 inh 15*, ZTA DNA inh -4, EBNA-1 inh -7, LANA-H2A inh -1, LYPLA2 counter 12 and LYPLA1 conf 9.
`O=C(O)c1ccccc1N/N=C/c1cc(Br)cc(Br)c1O` gave LYPLA1 inh 29*, ZTA DNA inh -6, EBNA-1 inh 12, LANA-H2A inh 3, LYPLA2 counter 12 and LYPLA1 conf 23*.
Screening CCOC(=O)c1nn(-c2ccccc2)c(-c2ccccc2)c1C(=O)c1ccccc1 returned LYPLA1 inh 18*, ZTA DNA inh -12, EBNA-1 inh -5, LANA-H2A inh 5, LYPLA2 counter 8 and LYPLA1 conf 2.
Screening CC(=O)[C@]1(O)Cc2c(O)c3c(c(O)c2[C@@H](O[C@H]2C[C@H](N)[C@H](O)[C@H](C)O2)C1)C(=O)c1ccccc1C3=O returned LYPLA1 inh 77*, ZTA DNA inh 26, EBNA-1 inh -12, LANA-H2A inh 49*, LYPLA2 counter 74* and LYPLA1 conf 78*.
`O=C(NCc1ccccn1)Nc1ccc(Cl)c(Cl)c1` gave LYPLA1 inh -4, ZTA DNA inh -8, EBNA-1 inh 0, LANA-H2A inh -2 and LYPLA2 counter 7.
